According to the supplement of paper PMC3334620:
In all, about 33,000 sequences were measured (“E-score (-0.5 to 0.5)”: median about -0.0059, highest 2% from about 0.26 on). This excerpt belongs to a sample that is enriched for the highest values.

Target: T1, Cin5 (UniProt P40917)
T1 sequence: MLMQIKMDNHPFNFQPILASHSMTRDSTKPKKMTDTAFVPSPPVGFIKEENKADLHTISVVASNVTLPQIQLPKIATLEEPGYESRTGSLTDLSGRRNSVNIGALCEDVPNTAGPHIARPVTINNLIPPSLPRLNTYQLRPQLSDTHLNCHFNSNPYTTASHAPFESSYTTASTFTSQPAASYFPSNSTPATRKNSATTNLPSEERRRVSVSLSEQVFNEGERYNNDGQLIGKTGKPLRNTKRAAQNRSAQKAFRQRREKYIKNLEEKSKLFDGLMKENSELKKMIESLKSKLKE
Assay: PBM E-score (8-mer binding enrichment) (E-score (-0.5 to 0.5)); higher = stronger / more preferred TF binding
Conditions: protein concentration: 100 nM; construct: GST-full length
Protocol: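 Universal 'all 10-mer' protein binding microarrays (Agilent AMADID 015681) probed with GST-tagged S. cerevisiae TFs (full-length or DBD) made by in vitro transcription/translation (PURExpress), about 100-200 nM. Bound TF was detected with fluorescent anti-GST. Each ungapped 8-mer (which stands for itself and its reverse complement) is scored by the PBM enrichment score (E-score), a modified Wilcoxon-Mann-Whitney statistic from -0.5 to +0.5, computed with the Universal PBM Analysis Suite. Scale: above 0.35 generally sequence-specific binding.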

Row | Sequence | PBM E-score
1 | CTGCTTCA | -0.153
2 | CATAACAA | 0.252
3 | GATCTAAA | 0.0626
4 | CTTACCAA | 0.286
5 | AGCTTCCG | -0.0682
6 | ACTAATCC | 0.125
7 | ATGATGTC | 0.233
8 | CTTACCGA | 0.0713
9 | ATATGATG | 0.158
10 | GCTCTTAC | 0.021
11 | CGCGTATC | 0.06
12 | AGTCTCAG | -0.123
13 | CCCCGGTC | -0.2
14 | AATTTAGT | 0.284
15 | GCAGCAAC | -0.0419
16 | ATCCCGCC | 0.0426
17 | CTATAAAC | -0.00307
18 | AGCTCATG | -0.0196
19 | CTATATAC | 0.313
20 | CTATCATA | 0.21
21 | GCAATACC | 0.0147
22 | CAATAACA | 0.193
23 | CGCTGGGC | -0.295
24 | CGGGCCTC | 0.0182
25 | GATGTAAA | 0.13

Row | Sequence | PBM E-score
26 | CAATCGCA | 0.13
27 | GGGATTAA | 0.23
28 | TCCTTACA | -0.021
29 | ACTGCCCT | -0.0972
30 | CACGGGGG | -0.401
31 | CTATTAAA | 0.00048
32 | AACGCGAA | 0.281
33 | AATGATTA | 0.335
34 | AAGTAATG | 0.184
35 | AACAGTCA | -0.041
36 | CGGGTAGC | -0.214
37 | CCCAGAAG | -0.167
38 | ATTAATCC | 0.18
39 | GCGCACGC | -0.12
40 | AAAAGCTT | -0.127
41 | AATGCATT | 0.259
42 | AATTATAC | 0.208
43 | AGCAGCAG | -0.0447
44 | AAATGGTA | 0.268
45 | TACGATGA | 0.12
46 | AATTCCAA | 0.0946
47 | AACGCGAT | 0.0765
48 | CGGCATGA | 0.123
49 | ATGCTTAG | 0.313
50 | GATAACAA | 0.1

Row | Sequence | PBM E-score
51 | ATAATATA | 0.345
52 | AAGGTGAA | -0.0511
53 | AACGCGCA | 0.0734
54 | GCTATATA | 0.153
55 | GTTATCTA | 0.131
56 | CTTACGTC | 0.196
57 | ATGCATTA | 0.341
58 | AGGCTTGA | -0.0503
59 | CAAGGTGA | -0.0314
60 | ATAATTAA | 0.303
61 | AAGTATTA | 0.0531
62 | AGCCTTAG | -0.197
63 | CGTGAAAG | -0.0748
64 | CCACCGTA | -0.049
65 | ATTAATTC | 0.238
66 | ATGGGACA | 0.0583
67 | GAGAAGAC | -0.0329
68 | CAAGGGTG | -0.166
69 | ATAAATAC | 0.279
70 | CAGTATGC | 0.0107
71 | AAATAATC | 0.17
72 | CAACGGAA | 0.103
73 | CAATATAA | 0.295
74 | GTTTTATA | 0.148
75 | GTTTAATA | 0.143

Row | Sequence | PBM E-score
76 | CAAAAGTC | -0.0102
77 | CTTACGAA | 0.26
78 | ACATAACA | 0.286
79 | CAAACTCG | 0.0562
80 | CGATATTA | 0.355
81 | GAAATGAA | 0.275
82 | TAACAATA | 0.273
83 | CAATACTA | 0.0648
84 | ATTTCCTC | 0.09
85 | TCCATTCA | 0.0889
86 | CTATGATC | -0.0495
87 | AGGCATAC | 0.0609
88 | GGGGAAAC | -0.0321
89 | ACTGGGAT | 0.0399
90 | CGGGAACG | -0.00694
91 | ATCCGGAT | 0.259
92 | AGCTACCT | -0.0535
93 | CTGCCCAC | -0.151
94 | CATGATTC | -0.0303
95 | GAAATATC | 0.111
96 | CGACGTAC | -0.00505
97 | AATAACAC | 0.247
98 | ATCCGGAC | -0.149
99 | CGAACGCG | 0.00852
100 | ACATTCAC | 0.093

Row | Sequence | PBM E-score
101 | CTAAGCAG | 0.042
102 | CAAGTGAG | -0.036
103 | TATCGATA | 0.0449
104 | CTCGATTA | 0.264
105 | CCCTATGA | -0.066
106 | ACATAAAG | 0.00631
107 | TAAGCACA | 0.314
108 | TATTCGAA | 0.0697
109 | ACCGTAAT | 0.223
110 | ACTATCTC | 0.121
111 | AGAGACTC | -0.0094
112 | ATGCGCAA | 0.128
113 | AACAATAT | 0.345
114 | AGATTACA | 0.286
115 | AATGCAAA | 0.275
116 | TGAGACCA | -0.078
117 | CTGATGTC | 0.184
118 | ATCTCGCA | 0.00313
119 | ATAAGGCG | 0.0483
120 | TCTGCACA | -0.00335
121 | GTGGGAAC | -0.144
122 | CCATTATC | 0.0699
123 | ATAGAATG | 0.209
124 | ATTATCAA | 0.274
125 | GTATTGTA | 0.274

Row | Sequence | PBM E-score
126 | CAGTATAA | 0.284
127 | CCTCGCAC | -0.0617
128 | CGTTGGGC | -0.0408
129 | GCATAAGC | 0.276
130 | ATCTAATA | 0.19
131 | CCCCCCTC | -0.465
132 | CCAGCGAG | -0.0473
133 | GGTTACAA | 0.0628
134 | GACTCCAA | -0.226
135 | GAGGTTAA | -0.0963
136 | GCGCGGCC | -0.0214
137 | GTAACCCA | 0.234
138 | AGTGGTCC | -0.116
139 | ACTATGTG | 0.0904
140 | ATGATGTG | 0.145
141 | AAACTTGT | 0.0442
142 | TAGATCCA | -0.00386
143 | GAGCTTAC | 0.191
144 | ACAGGGAT | 0.0409
145 | AGGTAATA | 0.296
146 | CTAATCGA | 0.202
147 | AATGTTGA | -0.014
148 | ATTTTCCG | 0.329
149 | ACTAGCAA | 0.00926
150 | ATTGCGTA | 0.287

Row | Sequence | PBM E-score
151 | GATTATCC | 0.0776
152 | AATAATTA | 0.35
153 | CTGCAAAC | -0.149
154 | GTTATGCA | 0.0592
155 | CTAATTAC | 0.24
156 | AACGTAAT | 0.421
157 | ACCGGGAC | -0.0537
158 | ATTATCAC | 0.234
159 | CTGCAGTC | -0.165
160 | AGAATGAC | 0.0989
161 | ATCTCGCC | 0.0516
162 | CTATAAAA | -0.0202
163 | AGGGATTA | 0.0341
164 | ATGACGTA | 0.338
165 | ACAACCAC | 0.0998
166 | CGGTAAGC | 0.114
167 | AAATTCAT | 0.0992
168 | AATATGAC | 0.163
169 | AGTATTAA | 0.242
170 | CGATATGA | 0.0193
171 | AACCGTGA | -0.0786
172 | CGTATTAC | 0.214
173 | CGGTAATA | 0.181
174 | CGGGCGTA | -0.132
175 | CTGCTTAC | 0.402

Row | Sequence | PBM E-score
176 | AAATATTC | 0.183
177 | GGATATTA | 0.143
178 | GAGCGAGA | 0.166
179 | TATAAAAA | 0.176
180 | CTCAGCGC | 0.0746
181 | AGGTAATG | 0.124
182 | TGCTTACA | 0.305
183 | AAAAAACG | 0.125
184 | GGTGGGAC | -0.313
185 | CACGTAAC | 0.0354
186 | AGACAGAG | -0.0616
187 | GTTATCAA | 0.0472
188 | ACATGGTG | 0.0908
189 | GCGCATTA | 0.147
190 | TATAGTAA | 0.324
191 | AGGCTATA | -0.161
192 | ACGTCAGT | -0.12
193 | AACTCAAT | 0.165
194 | ACGCCTGC | -0.234
195 | CATGATGA | 0.173
196 | AATCAACA | 0.348
197 | GAACAAAA | 0.278
198 | TCGCAAAA | 0.156
199 | GTAAGCTA | 0.36
200 | GAGCGGTA | -0.0453

Row | Sequence | PBM E-score
201 | ACAAGTAT | 0.221
202 | CACACACG | -0.0573
203 | ATTATCCA | 0.122
204 | CGGGATTC | 0.0661
205 | ATAATTTA | 0.332
206 | TAATCATA | 0.326
207 | AATAACCT | 0.061
208 | ATCATTTA | 0.226
209 | CGGCTCGC | 0.0606
210 | CAGGCAAA | -0.00195
211 | ACGCCTTG | -0.0542
212 | ACGATTGC | 0.153
213 | TATGTCGA | 0.0777
214 | AAACTAAA | 0.199
215 | CCGCTTAC | 0.334
216 | CAATGGTA | 0.101
217 | ATGACGTG | 0.191
218 | TATATTAA | 0.287
219 | ACGCAATA | 0.209
220 | CTTCAGTA | 0.0297
221 | AAGCCAAT | 0.122
222 | CAAATGTA | 0.268
223 | GAATCCAA | 0.0873
224 | CTAAGCAC | 0.183
